Reference: PubChem BioAssay (NCATS)
Inconclusive results are not listed. The source made the active and inactive calls. Calls follow the shape of the dose curve; as a rule, active = well fitted inhibition curve with a large enough effect; inconclusive = small, poorly fitted or top-dose-only effect; inactive = no such curve, though single readings can be large or run the other way.

Molecular target: Rap guanine nucleotide exchange factor 3 (Homo sapiens) (UniProt O95398)
Test: Counterscreen qHTS for antagonist of cAMP-regulated guanine nucleotide exchange factor 3 (EPAC1) (AID 1645888);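 also: fluorescence loss as bound BODIPY-GDP is released from Rap1B; % of control where 0% means no effect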
Settings: Rap1B-BODIPY-GDP nucleotide exchange, fluorescence; series mostly up to 154 µM; activity change, negative = inhibition: at the top concentration
Summary of the method: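 Rap1B–BODIPY-GDP (250 nM) with 50 uM GDP; compounds pin-transferred to 9.74 nM–152 uM final (activator) or from 7.32 nM upwards (inhibitor). Fluorescence Ex/Em 480/540 nm read at 5 and 30 min, then after adding cAMP or buffer, at room temperature.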

Sequence of Rap guanine nucleotide exchange factor 3 (Homo sapiens) (O95398 whole entry, looked up): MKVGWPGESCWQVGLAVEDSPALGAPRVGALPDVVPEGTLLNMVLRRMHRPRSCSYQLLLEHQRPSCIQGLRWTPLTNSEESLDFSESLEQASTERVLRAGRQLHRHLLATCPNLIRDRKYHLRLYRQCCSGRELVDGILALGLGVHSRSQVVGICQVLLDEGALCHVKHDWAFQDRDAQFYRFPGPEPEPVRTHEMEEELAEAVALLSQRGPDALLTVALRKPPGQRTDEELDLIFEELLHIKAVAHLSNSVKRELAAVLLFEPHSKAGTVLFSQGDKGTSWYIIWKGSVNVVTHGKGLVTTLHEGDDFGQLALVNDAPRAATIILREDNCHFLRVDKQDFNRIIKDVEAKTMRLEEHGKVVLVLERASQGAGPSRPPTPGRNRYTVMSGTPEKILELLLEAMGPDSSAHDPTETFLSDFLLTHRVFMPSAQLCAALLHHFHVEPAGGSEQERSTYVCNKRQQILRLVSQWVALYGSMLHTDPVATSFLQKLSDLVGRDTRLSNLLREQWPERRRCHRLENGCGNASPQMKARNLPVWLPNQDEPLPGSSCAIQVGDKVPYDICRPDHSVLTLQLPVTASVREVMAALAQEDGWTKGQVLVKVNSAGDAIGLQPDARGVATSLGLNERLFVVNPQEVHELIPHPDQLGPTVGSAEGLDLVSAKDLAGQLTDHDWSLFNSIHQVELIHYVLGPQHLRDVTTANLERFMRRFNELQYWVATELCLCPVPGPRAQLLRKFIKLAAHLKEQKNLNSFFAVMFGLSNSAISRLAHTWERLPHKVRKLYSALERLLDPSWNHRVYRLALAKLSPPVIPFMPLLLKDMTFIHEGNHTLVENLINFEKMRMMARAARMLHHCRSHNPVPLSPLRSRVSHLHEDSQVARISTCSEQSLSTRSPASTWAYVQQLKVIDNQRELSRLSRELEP

**Q.** How did the “activity change, negative = inhibition” value turn out when `COc1ccc(OC)c(NC(=O)c2nc(S(=O)(=O)Cc3ccccc3)ncc2Cl)c1` was run?
**A.** The value was 0.121% (inactive).

**Q.** For `O=C(NC1(O)C(=O)c2ccccc2C1=O)c1ccccc1`, which “activity change, negative = inhibition” value is on record?
**A.** The value was 23% (inactive).

**Q.** How did the “activity change, negative = inhibition” value turn out when `CCOC(=O)C1=CCN(S(=O)(=O)c2ccccc2C)C1c1ccc(Cl)c(Cl)c1` (stereo not given) was run?
**A.** Its value is -1.73% (inactive).

**Q.** `Cc1ccc(CN(Cc2ccco2)C(=O)c2ccccc2Br)o1` was tested. Which “activity change, negative = inhibition” value did it give?
**A.** The value was 16% (inactive).

**Q.** With `Cc1cccc(NC(=O)CNC(=O)CCc2nc3sc4c(c3c(=O)[nH]2)CCCC4)c1C` as the compound, how does the “activity change, negative = inhibition” value read?
**A.** Its value is 4.42% (inactive).

**Q.** Which “activity change, negative = inhibition” value does the source give for `Cc1ccc(S(=O)(=O)Oc2cccc(/C=N/Nc3ccc(C(=O)O)cc3)c2)cc1` here?
**A.** Its value is 7.61% (inactive).

**Q.** `COc1ccc(-c2nc3ccccc3nc2-c2ccccc2)cc1` was tested. Which “activity change, negative = inhibition” value did it give?
**A.** The value was 13% (inactive).

**Q.** With `CC(=O)NC(c1ccccc1)c1c(O)ccc2ccccc12` (stereo not given) as the compound, how does the activity change, negative = inhibition read?
**A.** Its activity change, negative = inhibition is -4.37% [at 30.8 µM] (inactive).

**Q.** For `Cc1ccc(SCc2cc(=O)c3c(=O)n(-c4ccccc4)[nH]c3[nH]2)cc1`, which “activity change, negative = inhibition” value is on record?
**A.** The value was 15% (inactive).

**Q.** Which activity change, negative = inhibition does the source give for `Cc1cc(NS(=O)(=O)c2ccc(NC(=S)NC(=O)/C=C/c3ccccc3)cc2)no1` here?
**A.** The activity change, negative = inhibition was -2.1% [at 30.8 µM] (inactive).

**Q.** `Cc1cc(NC2=CC(=O)C(=O)c3ccccc32)no1` was tested. Which “activity change, negative = inhibition” value did it give?
**A.** The value was 19% (inactive).

**Q.** Which activity change, negative = inhibition does the source give for `O=C(O)c1ccc(N=N/C(=N\Nc2ccc(C(=O)O)cc2)c2ccccc2)cc1` here?
**A.** Its activity change, negative = inhibition is -1.23% [at 30.8 µM] (inactive).

**Q.** For `CC(C)NC(=O)c1sc2nc(-c3cccs3)cc(-c3cccs3)c2c1N`, which “activity change, negative = inhibition” value is on record?
**A.** Its value is 29.9% (inactive).

**Q.** `CC(C)n1c(CNC(=O)c2ccccc2F)nnc1SCC(=O)NC1CCCCC1` was tested. Which “activity change, negative = inhibition” value did it give?
**A.** Its value is -8.58% (inactive).

**Q.** `CCc1noc(C)c1C(=O)Nc1nc2c(C)cc(C)cc2s1` was tested. Which “activity change, negative = inhibition” value did it give?
**A.** Its value is 1.59% (inactive).
